The values that follow come from PubChem BioAssay (Tox21).

Structures are written as SMILES. “And” between values parts separate entries of the source, which are not always exact repeats. Equal values may be shown once. Results filed as inconclusive are left out. Where a structure was tested more than once in an assay, its records may differ in their call. The source made the active and inactive calls. Unless noted, calls come from the whole dose curve; as a rule, active = well fitted curve in the direction sought with a large enough effect in the repeat runs; inconclusive = weak or mixed curves; inactive = no such curve, though single readings can be large; an effect the other way counts as inactive or inconclusive.

The nature of assay [1]: qHTS assay to identify aromatase inhibitors - cell viability counter screen (AID 743084).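 Note: cells stimulated with testosterone during compound exposure; nearly all actives have a fitted effect of over 55% in size.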 Note: potency is the fitted concentration of half-maximal effect.
Assay [2] deals with Aryl hydrocarbon receptor (Homo sapiens) (UniProt P35869). The experiment in a line: qHTS assay to identify small molecule that activate the aryl hydrocarbon receptor (AhR) signaling pathway (AID 743085).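 For activation: HG2L7.5c1 human HepG2 liver cells with stably integrated DRE-driven firefly reporter; series mostly up to about 70 µM.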 Note: nearly all actives have a fitted effect of over 15% in size. Note: potency is the fitted concentration of half-maximal effect. A digest of the protocol: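 A multiplexed format paired cell viability (CellTiter-Fluor fluorescence) with AhR-dependent luciferase output (ONE-Glo luminescence) in the same wells of HepG2 DRE-luc cells after 24 h compound exposure at 37C.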
Chain of Aryl hydrocarbon receptor (Homo sapiens) (P35869 whole entry, looked up): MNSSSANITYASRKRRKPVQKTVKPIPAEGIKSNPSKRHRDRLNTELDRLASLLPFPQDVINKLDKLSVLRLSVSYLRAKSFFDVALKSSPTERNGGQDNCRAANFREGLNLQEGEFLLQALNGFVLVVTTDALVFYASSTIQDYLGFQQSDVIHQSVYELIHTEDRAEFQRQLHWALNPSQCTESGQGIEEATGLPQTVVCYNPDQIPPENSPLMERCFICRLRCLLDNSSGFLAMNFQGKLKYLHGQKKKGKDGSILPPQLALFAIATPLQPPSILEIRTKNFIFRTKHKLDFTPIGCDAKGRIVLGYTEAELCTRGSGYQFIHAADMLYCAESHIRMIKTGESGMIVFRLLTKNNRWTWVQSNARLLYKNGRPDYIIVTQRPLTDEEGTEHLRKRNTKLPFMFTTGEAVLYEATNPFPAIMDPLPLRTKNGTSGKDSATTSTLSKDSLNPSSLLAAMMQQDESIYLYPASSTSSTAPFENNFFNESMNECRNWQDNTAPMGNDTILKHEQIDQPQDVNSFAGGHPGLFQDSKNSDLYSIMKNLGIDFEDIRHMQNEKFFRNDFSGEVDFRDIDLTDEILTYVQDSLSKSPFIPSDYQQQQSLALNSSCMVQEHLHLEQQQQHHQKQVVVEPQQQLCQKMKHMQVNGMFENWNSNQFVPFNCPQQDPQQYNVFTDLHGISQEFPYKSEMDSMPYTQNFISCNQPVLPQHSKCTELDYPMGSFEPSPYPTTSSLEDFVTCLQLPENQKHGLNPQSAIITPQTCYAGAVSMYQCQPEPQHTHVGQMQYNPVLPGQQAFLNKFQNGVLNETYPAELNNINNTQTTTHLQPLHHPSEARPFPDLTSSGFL
In general terms: In qHTS, concentration-response curves come from the screen itself.

The nature of assay [3]: qHTS assay to identify small molecule that activate the aryl hydrocarbon receptor (AhR) signaling pathway - cell viability counter screen (AID 743086). Note: series mostly up to about 70 µM; nearly all actives have a fitted effect of over 45% in size. A digest of the protocol: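 Cytotoxicity counter screen: CellTiter-Fluor signal (30 min, 37 C) in 4000 HepG2 cells/well carrying the DRE-luciferase reporter, following 24 h compound exposure at 37 C.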
The target in assay [4] is Peroxisome proliferator-activated receptor gamma (Homo sapiens) (UniProt P37231). Kind of assay: qHTS assay to identify small molecule agonists of the peroxisome proliferator-activated receptor gamma (PPARg) signaling pathway (AID 743094; active = well fitted activation curve with a large enough effect in the signal ratio in the repeat runs, not every such curve was filed as active; the % refers to the signal ratio; note: potency is the fitted concentration of half-maximal effect). A digest of the protocol:
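Following 5 h plating at 37C, PPARg-bla HEK293H cells receive compound or DMSO for 17 h; fluorescence intensity is recorded after LiveBLAzer B/G loading for 1 h at room temperature.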

Assay [5] has the same target. The experiment in a line: qHTS assay to identify small molecule antagonists of the peroxisome proliferator-activated receptor gamma (PPARg) signaling pathway (AID 743191; calls by dose curve; note: nearly all actives have a fitted effect of over 30% in size; note: potency is the fitted concentration of half-maximal effect). The essentials:
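Beta-lactamase reporter under UAS control in HEK293H PPARg-bla cells; compound treatment 17 h at 37C. Read-out: fluorescence intensity after 1 h room-temperature incubation with LiveBLAzer B/G FRET substrate.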

A short description of assay [6]: qHTS assay to identify small molecule antagonists of the peroxisome proliferator-activated receptor gamma (PPARg) signaling pathway - cell viability counter screen (AID 743194). Note: nearly all actives have a fitted effect of over 55% in size. A digest of the protocol: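 Viability was measured as CellTiter-Glo luminescence in GeneBLAzer PPARg UAS-bla HEK293H cells. These cells had been exposed 17 h at 37 C to compounds together with rosiglitazone at 50 nM final, with the beta-lactamase readout taken in the same wells.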

Assay [7] is described as follows: qHTS assay for small molecule agonists of the antioxidant response element (ARE) signaling pathway (AID 743202; active = well fitted activation curve with a large enough effect in the signal ratio in the repeat runs, not every such curve was filed as active; the % refers to the signal ratio; note: potency is the fitted concentration of half-maximal effect). The essentials: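 Quantitative high-throughput format in HepG2 cells bearing an integrated ARE-beta-lactamase reporter. Compound exposure lasted 16 h at 37 C, and fluorescence was read 2 h after adding LiveBLAzer B/G substrate at room temperature.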
The nature of assay [8]: qHTS assay for small molecule agonists of the antioxidant response element (ARE) signaling pathway - cell viability counter screen (AID 743203; calls by dose curve; note: nearly all actives have a fitted effect of over 55% in size). The essentials: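 Compounds in DMSO were pinned onto ARE-bla HepG2 cells plated 5 hrs earlier at 2,000 cells/well. Sixteen hours later at 37C/5% CO2, CellTiter-Glo was added and luminescence measured after 30 min at room temperature.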

Assay [9] can be described thus: qHTS assay for small molecule activators of the heat shock response signaling pathway - cell viability counter screen (AID 743209). Note: nearly all actives have a fitted effect of over 50% in size. A digest of the protocol:
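Counter screen for cytotoxicity in HeLa HSE-bla reporter cells. Treatment was 5 h at 37 C; viability was detected by luminescent ATP assay (CellTiter-Glo) in the same wells as the beta-lactamase read.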

A short description of assay [10]: qHTS assay for small molecule activators of the heat shock response signaling pathway (AID 743210; active = well fitted activation curve with a large enough effect in the signal ratio in the repeat runs, with a control signal flat, not every such curve was filed as active; the % refers to the signal ratio;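 note: HeLa cells with beta-lactamase reporter driven by heat shock elements; series mostly up to about 63 µM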). A digest of the protocol:
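HeLa HSE-bla cells, overnight plating; cpd in DMSO 5 h, 37 C; LiveBLAzer B/G FRET substrate 2.5 h RT; fluorescence intensity read.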

The nature of assay [11]: qHTS assay to identify small molecule agonists of the peroxisome proliferator-activated receptor delta (PPARd) signaling pathway - cell viability counter screen (AID 743211). Note: nearly all actives have a fitted effect of over 55% in size. Note: potency is the fitted concentration of half-maximal effect. The essentials: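 Tox21 library compounds, delivered in DMSO, were incubated 17 h with PPARd-bla HEK293H cells; cytotoxicity was taken from CellTiter-Glo luminescence read 30 min after reagent addition.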

Assay [12] has as its target Peroxisome proliferator-activated receptor delta (Homo sapiens) (UniProt Q03181). The experiment in a line: qHTS assay to identify small molecule agonists of the peroxisome proliferator-activated receptor delta (PPARd) signaling pathway (AID 743212; calls by dose curve). A digest of the protocol:
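HEK293H PPARd-bla cells; 5 h preincubation 37 C/5% CO2; compound (DMSO) 37 C; LiveBLAzer B/G FRET substrate 2 h RT; fluorescence intensity.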

A short description of assay [13]: qHTS assay to identify small molecule antagonists of the peroxisome proliferator-activated receptor delta (PPARd) signaling pathway - cell viability counter screen (AID 743213). Note: nearly all actives have a fitted effect of over 50% in size. The essentials:
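Viability counter-screen, qHTS format: PPARd-bla HEK293H, L165041 300 nM final, 17 h compound exposure at 37 C, CellTiter-Glo luminescence after 30 min RT.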

Assay [14] in a line: qHTS assay to identify small molecule agonists of the farnesoid-X-receptor (FXR) signaling pathway - cell viability counter screen (AID 743218). Note: nearly all actives have a fitted effect of over 45% in size. A digest of the protocol: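 After 16 h at 37 C with test compounds, FXR-bla HEK 293T cells were given LiveBLAzer B/G substrate for 2 h at RT and then CellTiter-Glo; luminescence was taken after 30 min.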
Assay [15] can be described thus: qHTS assay to identify small molecule antagonists of the farnesoid-X-receptor (FXR) signaling pathway - cell viability counter screen (AID 743221; active = well fitted cell-killing curve with a large enough effect in the repeat runs, not every such curve was filed as active; note: nearly all actives have a fitted effect of over 50% in size). The essentials:
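Cytotoxicity is taken from ATP luminescence (CellTiter-Glo, 30 min, room temperature) in FXR-bla HEK 293T cells previously incubated 16 h at 37 C with compound and chenodeoxycholic acid at 50 uM final.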

Assay [16] has as its target Vitamin D3 receptor (Homo sapiens) (UniProt P11473). The experiment in a line: qHTS assay to identify small molecule agonists of the vitamin D receptor (VDR) signaling pathway (AID 743222; calls by dose curve). The essentials: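 VDR-bla cells were seeded, left 4 h, treated with compounds in DMSO for 16 h, incubated 2 h at RT with B/G FRET substrate, and read for fluorescence.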
For assay [17] the target is unchanged. Kind of assay: qHTS assay to identify small molecule antagonists of the vitamin D receptor (VDR) signaling pathway (AID 743223; active = well fitted inhibition curve with a large enough effect in the signal ratio in the repeat runs, not every such curve was filed as active; the % refers to the signal ratio). The essentials:
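Quantitative HTS in VDR-bla reporter cells stimulated with 1alpha,25-dihydroxyvitamin D3, 3 nM final. Compound exposure 16 h, 37C, 5% CO2. Read-out: beta-lactamase FRET substrate fluorescence, 2 h RT.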

The target of assay [18] is Bile acid receptor (Homo sapiens) (UniProt Q96RI1). Kind of assay: qHTS assay to identify small molecule antagonists of the farnesoid-X-receptor (FXR) signaling pathway (AID 743217; active = well fitted inhibition curve with a large enough effect in the signal ratio in the repeat runs, not every such curve was filed as active; the % refers to the signal ratio). The essentials: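 In this cell-based antagonist screen, inhibition of CDCA-driven (50 uM final) UAS-beta-lactamase expression in HEK 293T cells was measured by FRET fluorescence following 16 h compound exposure at 37 °C.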
Chain of Bile acid receptor (Homo sapiens) (Q96RI1 whole entry, looked up): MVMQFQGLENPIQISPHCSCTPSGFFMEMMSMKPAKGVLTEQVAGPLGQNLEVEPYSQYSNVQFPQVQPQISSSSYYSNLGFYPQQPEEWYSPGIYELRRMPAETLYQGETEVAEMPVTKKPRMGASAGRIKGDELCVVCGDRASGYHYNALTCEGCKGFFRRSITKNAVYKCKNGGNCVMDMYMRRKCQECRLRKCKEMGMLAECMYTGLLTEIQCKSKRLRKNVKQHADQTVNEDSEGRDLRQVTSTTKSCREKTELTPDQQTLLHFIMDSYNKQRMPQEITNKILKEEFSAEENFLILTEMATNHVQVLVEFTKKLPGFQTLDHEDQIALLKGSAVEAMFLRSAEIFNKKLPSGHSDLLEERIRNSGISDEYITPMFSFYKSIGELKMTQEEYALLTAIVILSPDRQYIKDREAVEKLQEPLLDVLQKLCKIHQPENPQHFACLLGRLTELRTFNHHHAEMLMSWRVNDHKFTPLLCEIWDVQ

Assay [19] shares this target. Kind of assay: qHTS assay to identify small molecule agonists of the farnesoid-X-receptor (FXR) signaling pathway (AID 743220; active = well fitted activation curve with a large enough effect in the signal ratio in the repeat runs, not every such curve was filed as active; the % refers to the signal ratio). The essentials: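 Beta-lactamase reporter under UAS control in GeneBLAzer FXR HEK 293T cells (5000/well) measured with LiveBLAzer FRET substrate after 2 h at room temperature. Compound exposure lasted 16 h at 37C.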

Chain of Vitamin D3 receptor (Homo sapiens) (P11473 whole entry, looked up): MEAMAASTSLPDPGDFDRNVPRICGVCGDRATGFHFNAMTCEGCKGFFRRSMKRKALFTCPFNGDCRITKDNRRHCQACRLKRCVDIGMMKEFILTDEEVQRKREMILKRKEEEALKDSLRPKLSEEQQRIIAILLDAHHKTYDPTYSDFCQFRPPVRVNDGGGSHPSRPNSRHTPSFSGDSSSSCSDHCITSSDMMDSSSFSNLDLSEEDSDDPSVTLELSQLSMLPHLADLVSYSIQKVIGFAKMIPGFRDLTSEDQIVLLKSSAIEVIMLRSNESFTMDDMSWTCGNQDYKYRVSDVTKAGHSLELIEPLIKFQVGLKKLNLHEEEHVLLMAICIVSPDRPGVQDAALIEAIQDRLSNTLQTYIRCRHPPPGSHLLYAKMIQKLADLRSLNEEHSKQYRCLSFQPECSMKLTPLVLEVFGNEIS
Chain of Peroxisome proliferator-activated receptor gamma (Homo sapiens) (P37231 whole entry, looked up): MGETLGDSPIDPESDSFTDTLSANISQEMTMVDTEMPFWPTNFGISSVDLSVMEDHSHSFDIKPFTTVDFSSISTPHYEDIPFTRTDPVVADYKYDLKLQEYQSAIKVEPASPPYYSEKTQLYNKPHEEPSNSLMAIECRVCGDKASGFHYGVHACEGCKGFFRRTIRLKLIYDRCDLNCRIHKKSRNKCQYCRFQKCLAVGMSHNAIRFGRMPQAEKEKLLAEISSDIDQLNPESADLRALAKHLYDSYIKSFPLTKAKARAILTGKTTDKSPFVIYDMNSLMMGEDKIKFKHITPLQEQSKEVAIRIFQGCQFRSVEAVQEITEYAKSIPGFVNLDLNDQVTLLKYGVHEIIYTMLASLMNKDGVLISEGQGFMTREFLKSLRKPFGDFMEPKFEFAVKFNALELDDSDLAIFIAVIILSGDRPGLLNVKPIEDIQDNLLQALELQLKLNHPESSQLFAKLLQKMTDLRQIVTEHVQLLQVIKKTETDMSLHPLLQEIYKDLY
Chain of Peroxisome proliferator-activated receptor delta (Homo sapiens) (Q03181 whole entry, looked up): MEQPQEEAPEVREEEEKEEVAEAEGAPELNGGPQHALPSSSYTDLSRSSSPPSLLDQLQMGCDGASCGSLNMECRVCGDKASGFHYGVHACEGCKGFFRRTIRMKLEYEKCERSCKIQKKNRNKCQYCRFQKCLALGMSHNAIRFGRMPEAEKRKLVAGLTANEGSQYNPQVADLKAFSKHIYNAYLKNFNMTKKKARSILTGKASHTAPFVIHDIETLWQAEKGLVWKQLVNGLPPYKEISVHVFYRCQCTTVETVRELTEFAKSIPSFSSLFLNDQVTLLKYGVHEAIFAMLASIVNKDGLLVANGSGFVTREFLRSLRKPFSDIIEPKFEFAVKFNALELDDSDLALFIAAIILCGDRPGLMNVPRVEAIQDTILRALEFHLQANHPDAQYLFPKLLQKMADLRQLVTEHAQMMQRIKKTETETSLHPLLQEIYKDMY

In the case of `OCCCc1ccccc1`, the Potency entry in assay [1], in [2], in assay [3], in [4], in assay [5] and in assay [6] was “inactive” throughout. Moreover, the Potency result in assay [7], in assay [8], in assay [11], in [13], in [14] and in assay [17] was “inactive” each time. The compound was called inactive in [9], in [10], in [12], in [15] and in [16].
Regarding `CC1(C)O[C@@H]2[C@@H](CO[C@@]3(COS(N)(=O)=O)OC(C)(C)O[C@@H]23)O1`, the Potency entry in [1], in [2], in [3], in assay [4], in assay [5] and in assay [6] was “inactive” throughout. Moreover, the Potency entry in [7], in [8], in assay [11], in assay [13], in assay [14] and in [17] was “inactive” in each case. In addition, the compound was called inactive in assay [9], in assay [10], in assay [15] and in [16].
`N[C@@H](Cc1c[nH]c2ccc(O)cc12)C(=O)O`: the Potency entry in assay [1], in assay [3], in [4], in assay [5], in assay [6] and in assay [7] was “inactive” in each case. For the same compound, the Potency entry in [8], in [11], in [13], in [14] and in assay [17] was “inactive” each time. For the same compound, in [2], the Potency was 9.44 µM (active) and 5.29 µM (active). Besides, the result in assay [9], in [10], in assay [12], in assay [15] and in [16] was inactive.
Regarding `Nc1ccc(N=Nc2ccccc2)c(N)n1`, the Potency was 27.4 µM (active) and 54.5 µM (active) in assay [1]; 13.3 µM (active) and 13.8 µM (active) and 34.4 µM (active) in assay [2]; “inactive and 26.6 µM (active)” in assay [7]; 43.9 µM (active) and inactive in assay [11]. Besides, the Potency entry in assay [3], in assay [4], in assay [5], in assay [6], in assay [8] and in assay [13] was “inactive” each time. For the same compound, the Potency entry in assay [14] and in assay [17] was “inactive” throughout. Also, the call in [9], in assay [10], in [12], in assay [15] and in assay [16] was inactive.
As for `COC1=CC(=O)C[C@@H](C)[C@]12Oc1c(Cl)c(OC)cc(OC)c1C2=O`, the Potency result in assay [1], in [2], in [3], in assay [6], in assay [8] and in [11] was “inactive” each time. Besides, the Potency result in assay [13], in assay [18] and in [14] was “inactive” in each case. Also, the Potency result was “inactive and 48.5 µM (active)” in assay [4]; 19.5 µM (active) in [5]. Besides, the result in [9], in assay [10], in assay [12], in assay [19], in assay [15] and in assay [16] was inactive.
As for `C#C[C@]1(O)CC[C@H]2[C@@H]3CCC4=CC(=O)CC[C@@H]4[C@H]3CC[C@@]21CC`, the Potency result in assay [1], in [2], in assay [3], in [4], in [5] and in assay [6] was “inactive” each time. Moreover, the Potency result in assay [8], in [11], in assay [13], in assay [14] and in [17] was “inactive” throughout. The Potency in [7] is 48.6 µM (active). Further, the result in assay [9], in assay [12], in [15] and in [16] was inactive.
As to `Nc1cccc(N)c1`, the Potency entry in assay [1], in [3], in [4], in assay [5], in assay [6] and in assay [7] was “inactive” each time. For the same compound, the Potency entry in assay [8], in assay [11], in [13], in assay [18], in [14] and in assay [17] was “inactive” throughout. For the same compound, the Potency in [2] was 54.4 µM (active). The result in assay [9], in [10], in [19], in assay [15] and in [16] was inactive.
